Binding signal data for 1 sequence are collected here from article PMC7862700, “An all-to-all approach to the identification of sequence-specific readers for epigenetic DNA modifications on cytosine”.

Common to all, as to assay: DAPPL (digital affinity profiling via proximity ligation, sequencing); 10 mM Tris-HCl pH 7.5, 50 mM NaCl, 1 mM DTT, 4% glycerol, room temperature, 30 min; GST-TFs on glutathione beads, 16-mer random dsDNA library, 0.1% formaldehyde crosslink after washing; high values mean tight binding
Holding throughout (conditions): protein: recombinant; tags: N-terminal GST; dsDNA, one strand shown

Assay [1] deals with T1, ELK4 (Homo sapiens, UniProt P28324-2 1-405).
T1 sequence: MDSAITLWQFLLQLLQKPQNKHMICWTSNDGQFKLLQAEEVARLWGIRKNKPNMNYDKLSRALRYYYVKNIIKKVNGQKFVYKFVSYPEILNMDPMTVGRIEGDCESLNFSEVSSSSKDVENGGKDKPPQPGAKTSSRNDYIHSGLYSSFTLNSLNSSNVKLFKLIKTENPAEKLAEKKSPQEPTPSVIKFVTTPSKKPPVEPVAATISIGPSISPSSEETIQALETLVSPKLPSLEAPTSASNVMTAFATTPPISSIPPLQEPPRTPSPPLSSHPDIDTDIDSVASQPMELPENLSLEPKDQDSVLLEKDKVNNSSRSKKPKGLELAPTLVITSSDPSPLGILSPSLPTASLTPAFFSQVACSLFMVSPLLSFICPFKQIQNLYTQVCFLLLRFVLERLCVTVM
In outline:
(§1)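 GST fusions of human transcription factors were expressed in yeast and captured with glutathione beads. Once given DNA barcodes and pooled alongside a tag-only sample, they were incubated for 30 min at room temperature with 200 nmole of a random double-stranded 16-mer DNA library in Tris/NaCl/DTT/glycerol buffer, then washed, crosslinked (0.1% formaldehyde), proximity-ligated, PCR-amplified and sequenced on an Illumina NextSeq500. The binding signal of each hexamer is its read frequency for a factor divided by its frequency for the tag-only sample.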

The target in assay [2] is T2, ETV2 (Homo sapiens, UniProt O00321 1-342).
T2 sequence: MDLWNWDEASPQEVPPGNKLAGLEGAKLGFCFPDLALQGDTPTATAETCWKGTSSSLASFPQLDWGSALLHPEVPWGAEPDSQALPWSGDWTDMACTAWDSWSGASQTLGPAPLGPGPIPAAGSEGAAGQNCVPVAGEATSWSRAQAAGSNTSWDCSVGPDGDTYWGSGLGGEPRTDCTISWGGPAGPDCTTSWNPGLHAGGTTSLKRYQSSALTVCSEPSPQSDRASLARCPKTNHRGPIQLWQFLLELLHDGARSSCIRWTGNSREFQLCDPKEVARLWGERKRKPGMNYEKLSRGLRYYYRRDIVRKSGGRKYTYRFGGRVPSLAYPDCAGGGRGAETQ
In outline:
as §1

In assay [3] the target is T3, ELF3 (Homo sapiens, UniProt P78545 1-371).
T3 sequence: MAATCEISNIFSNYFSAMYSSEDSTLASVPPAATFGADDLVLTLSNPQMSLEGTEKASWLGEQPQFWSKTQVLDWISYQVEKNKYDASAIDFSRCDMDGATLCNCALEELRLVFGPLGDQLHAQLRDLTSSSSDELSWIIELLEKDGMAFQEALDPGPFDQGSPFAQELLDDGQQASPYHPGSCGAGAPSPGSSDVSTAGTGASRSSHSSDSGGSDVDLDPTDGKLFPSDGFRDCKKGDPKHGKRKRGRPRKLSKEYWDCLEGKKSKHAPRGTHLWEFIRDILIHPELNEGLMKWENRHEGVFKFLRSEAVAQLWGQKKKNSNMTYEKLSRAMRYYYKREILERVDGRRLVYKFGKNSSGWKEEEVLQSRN
In outline: as §1

Assay [4] concerns the target ETV1 (Homo sapiens, UniProt P50549 1-477). In outline: as §1
Assay [5] deals with T4, ERF (Homo sapiens, UniProt P50548 1-548).
T4 sequence: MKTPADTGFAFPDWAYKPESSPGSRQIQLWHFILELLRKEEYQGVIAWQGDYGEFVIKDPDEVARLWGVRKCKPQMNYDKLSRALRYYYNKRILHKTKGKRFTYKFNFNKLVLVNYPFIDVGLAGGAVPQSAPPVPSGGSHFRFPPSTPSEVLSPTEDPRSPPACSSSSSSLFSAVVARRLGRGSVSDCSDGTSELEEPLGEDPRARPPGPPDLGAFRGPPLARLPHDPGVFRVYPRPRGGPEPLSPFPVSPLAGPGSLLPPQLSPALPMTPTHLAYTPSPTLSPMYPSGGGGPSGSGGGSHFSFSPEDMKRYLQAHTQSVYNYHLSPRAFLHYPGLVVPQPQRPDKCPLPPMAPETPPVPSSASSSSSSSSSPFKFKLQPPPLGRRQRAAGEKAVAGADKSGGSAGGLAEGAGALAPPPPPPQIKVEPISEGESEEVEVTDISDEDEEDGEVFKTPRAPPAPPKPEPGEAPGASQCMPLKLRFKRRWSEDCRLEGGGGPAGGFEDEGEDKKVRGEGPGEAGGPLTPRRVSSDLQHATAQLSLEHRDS
The essentials: as §1

The target of assay [6] is T5, ETV3L (Homo sapiens, UniProt Q6ZN32 1-361).
T5 sequence: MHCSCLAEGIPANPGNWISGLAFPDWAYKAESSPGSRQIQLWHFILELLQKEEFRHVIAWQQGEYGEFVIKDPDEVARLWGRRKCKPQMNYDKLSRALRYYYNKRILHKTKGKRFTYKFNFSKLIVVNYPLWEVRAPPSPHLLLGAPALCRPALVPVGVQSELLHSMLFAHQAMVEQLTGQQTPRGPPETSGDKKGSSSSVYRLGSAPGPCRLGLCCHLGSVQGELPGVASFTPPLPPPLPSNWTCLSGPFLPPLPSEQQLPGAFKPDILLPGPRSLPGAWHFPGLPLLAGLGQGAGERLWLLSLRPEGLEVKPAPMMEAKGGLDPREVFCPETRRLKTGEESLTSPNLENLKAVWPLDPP
In outline:
as §1

The target of assay [7] is T6, ETS2 (Homo sapiens, UniProt P15036 1-469).
T6 sequence: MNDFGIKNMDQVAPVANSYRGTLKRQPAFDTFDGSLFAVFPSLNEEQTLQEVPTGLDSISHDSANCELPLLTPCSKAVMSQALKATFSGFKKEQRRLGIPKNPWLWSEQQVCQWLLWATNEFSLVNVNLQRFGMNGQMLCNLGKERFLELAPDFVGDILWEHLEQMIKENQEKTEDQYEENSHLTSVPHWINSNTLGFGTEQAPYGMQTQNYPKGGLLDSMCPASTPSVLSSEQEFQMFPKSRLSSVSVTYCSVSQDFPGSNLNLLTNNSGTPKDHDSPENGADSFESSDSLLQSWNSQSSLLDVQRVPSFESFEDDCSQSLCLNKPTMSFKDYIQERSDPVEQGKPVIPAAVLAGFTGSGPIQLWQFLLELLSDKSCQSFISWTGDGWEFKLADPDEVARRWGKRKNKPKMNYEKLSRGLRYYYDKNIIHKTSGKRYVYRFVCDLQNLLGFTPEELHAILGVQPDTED
In outline: as §1

Assay [8] deals with T7, ETV7 (Homo sapiens, UniProt Q9Y603 1-341).
T7 sequence: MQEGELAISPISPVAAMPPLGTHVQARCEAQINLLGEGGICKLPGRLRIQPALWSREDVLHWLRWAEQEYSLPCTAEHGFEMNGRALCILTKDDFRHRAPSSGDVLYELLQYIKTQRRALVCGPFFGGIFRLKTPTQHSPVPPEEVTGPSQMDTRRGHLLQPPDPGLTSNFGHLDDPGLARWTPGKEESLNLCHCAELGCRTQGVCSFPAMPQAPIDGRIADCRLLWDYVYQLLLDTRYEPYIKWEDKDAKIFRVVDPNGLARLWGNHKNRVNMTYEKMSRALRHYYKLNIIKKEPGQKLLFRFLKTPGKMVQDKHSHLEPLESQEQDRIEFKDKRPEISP
In outline:
as §1

The target in assay [9] is T8, ETV3 (Homo sapiens, UniProt P41162-2 1-143).
T8 sequence: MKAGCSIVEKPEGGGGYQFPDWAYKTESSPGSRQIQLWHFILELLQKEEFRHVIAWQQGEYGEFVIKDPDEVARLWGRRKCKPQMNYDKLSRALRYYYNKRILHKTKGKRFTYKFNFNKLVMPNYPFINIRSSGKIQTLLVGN
In outline:
as §1

Assay [10] concerns the target ETV6 (Homo sapiens, UniProt P41212 1-452). In outline:
as §1

Chain of ETV6 (P41212 whole entry): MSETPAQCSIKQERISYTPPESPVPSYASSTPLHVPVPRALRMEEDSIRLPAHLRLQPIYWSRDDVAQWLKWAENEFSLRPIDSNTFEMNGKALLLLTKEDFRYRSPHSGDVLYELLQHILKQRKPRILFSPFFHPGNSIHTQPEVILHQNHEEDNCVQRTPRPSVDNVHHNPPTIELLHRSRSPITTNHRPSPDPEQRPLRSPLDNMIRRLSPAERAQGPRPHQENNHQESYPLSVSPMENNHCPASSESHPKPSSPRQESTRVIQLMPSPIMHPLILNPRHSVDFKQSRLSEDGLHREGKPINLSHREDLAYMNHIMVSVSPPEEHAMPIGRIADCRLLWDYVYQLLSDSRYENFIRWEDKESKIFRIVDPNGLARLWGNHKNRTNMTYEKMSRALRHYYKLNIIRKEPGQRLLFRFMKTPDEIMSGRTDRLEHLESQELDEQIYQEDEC
Chain of ETV1 (P50549 whole entry): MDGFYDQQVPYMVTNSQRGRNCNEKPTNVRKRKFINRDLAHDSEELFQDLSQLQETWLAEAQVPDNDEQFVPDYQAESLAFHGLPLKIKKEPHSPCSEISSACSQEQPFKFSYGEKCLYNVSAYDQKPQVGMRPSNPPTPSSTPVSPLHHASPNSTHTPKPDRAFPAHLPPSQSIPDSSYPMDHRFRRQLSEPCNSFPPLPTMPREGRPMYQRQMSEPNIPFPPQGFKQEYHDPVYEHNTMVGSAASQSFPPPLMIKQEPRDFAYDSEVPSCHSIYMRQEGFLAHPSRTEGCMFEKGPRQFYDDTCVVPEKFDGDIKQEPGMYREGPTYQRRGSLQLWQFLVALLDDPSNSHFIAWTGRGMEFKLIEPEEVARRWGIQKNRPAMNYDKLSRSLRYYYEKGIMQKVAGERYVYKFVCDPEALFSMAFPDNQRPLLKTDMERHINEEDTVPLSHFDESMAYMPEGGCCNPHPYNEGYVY

As to ACCATT, the binding signal in assay [1] was 1.15 fold enrichment (6-mer frequency, TF over GST control); in assay [2], 1.26 fold enrichment (6-mer frequency, TF over GST control); in assay [3], 1.17 fold enrichment (6-mer frequency, TF over GST control); in assay [4] it was 1.14 fold enrichment (6-mer frequency, TF over GST control); in assay [5] it was 1.03 fold enrichment (6-mer frequency, TF over GST control); in assay [6] it was 1.16 fold enrichment (6-mer frequency, TF over GST control). The binding signal in assay [7] was 1.15 fold enrichment (6-mer frequency, TF over GST control); in [8], 1.11 fold enrichment (6-mer frequency, TF over GST control); in assay [9], 1.1 fold enrichment (6-mer frequency, TF over GST control); in [10] it was 1.14 fold enrichment (6-mer frequency, TF over GST control).
